Assay results taken from ChEMBL document CHEMBL3988442, “University of Dundee, Small-Polar-MMV Screening Library” (2021).
Among all 69,000 compounds or so, about 950 (1.4%) showed an effect of 50% or more. This is one part of a sample in which strong results are shown more often than they occur.

system: Mycobacterium tuberculosis; test: Cornell M. t heat shock assay; type: functional, organism-based; parameters: dose or concentration left out as unconfirmed; further: in the data most compounds retested in dose-response had high values

Structure (SMILES) | Percent Effect [%]
CCN(CC)Cc1nc2c(o1)CN(S(=O)(=O)c1cccs1)C2.O=C(O)C(F)(F)F | 10.46
Cl.Cn1ccnc1N1CCN(C(=O)Cc2ccc(Cl)cc2)CC1 | -26.02
Cc1cnc(C(=O)N2CCN(C(=O)C(C)C)[C@@H]3CS(=O)(=O)C[C@@H]32)cn1 | 4.224
CO[C@@H]1CCN(Cc2ccoc2)[C@H]1Cc1ccccc1.O=C(O)C(F)(F)F | 14.91
CN1Cc2cc(F)ccc2N(CC(O)C(F)(F)F)CCC1=O (configuration not stated) | 54.29
Cc1cnc(CN(C)C2CCN(CC(=O)Nc3nccs3)C2)o1 (configuration not stated) | 66.08
CN(C)C(=O)COCC1CN(Cc2cccs2)Cc2ncn(C)c21.O=C(O)C(F)(F)F.O=C(O)C(F)(F)F (configuration not stated) | -34.33
O=C1NCCCc2[nH]c(Cc3cccc(Cl)c3)nc21 | 2.952
Clc1cc(CN2CCCC(Cn3cncn3)C2)c2ncccc2c1 (configuration not stated) | -4.966
Cn1cc(CN2CCCC23CCN(Cc2nccn2C)CC3)cn1.O=C(O)C(F)(F)F.O=C(O)C(F)(F)F | -17.58
CC(C)Cn1cnc2ccc(NC(=O)CCCn3cccn3)cc2c1=O | 60.75
O=c1cc(CN2CCCC2)nc2n1CCCN(CC1CC1)C2 | 59.59
O=C(Nc1ccc(N2CCCC2)nc1)N1CCc2sccc2C1 | 0.2913
CO[C@H]1C[C@@H]2CN(C(=O)c3cc4ccc(F)cc4[nH]3)C[C@@H]2C1 | 35.64
CCOCCCn1c(NC(=O)c2cnn(C)c2)nc2ccccc21 | 44.67
CN1CCC(N2Cc3nc(N)ncc3C2=O)CC1 | -6.315
O=C(O)C(F)(F)F.O=C1COC2(CCN(C(=O)c3ccoc3)CC2)CN1Cc1ccccn1 | -25.96
CNC(=O)c1ccc(Cn2ccnc2S(C)(=O)=O)cc1 | 3.305
Cc1ccccc1NC(=O)c1cncc(C2CCNCC2)n1.Cl | 27.66
c1nc(N2CCOC(Cn3cncn3)C2)c2sccc2n1 (configuration not stated) | -23.67
CO[C@H]1CCN(Cc2cccs2)[C@@H]2CN(Cc3ccncc3)C[C@H]12.O=C(O)C(F)(F)F.O=C(O)C(F)(F)F.O=C(O)C(F)(F)F | 0.7697

Structure (SMILES) | Percent Effect [%]
COC(=O)Cn1c(=O)nc2n1C(=O)N(c1ccc(C)cc1)C2 | 3.714
COc1ccccc1C(=O)N1CCNCC1C(N)=O.Cl (configuration not stated) | 5.705
CC(=O)N1N=C(c2cccs2)OC1C(=O)Nc1ccccc1 (configuration not stated) | 6.727
Br.Cc1ccc(C(=O)CN(C2=NCCCCC2)c2ccccc2)cc1 | 26.5
NCCc1nc(N(Cc2nccs2)C2CC2)c2ccccc2n1 | -17.4
CC1=N[C@@]2(CC[C@@H]3CNC[C@@H]32)C(=O)N1CC(C)C.O=C(O)C(F)(F)F | -9.466
CC(Cn1cccn1)NCc1csc2c1CCCC2 (configuration not stated) | -4.744
O=C(NCc1ccccn1)c1cncc(C2CCCN2)n1 (configuration not stated) | 2.609
Cc1nnc(NCc2ccccc2Cl)c(C#N)c1C | 29.74
O=C(NCc1cnn2cccnc12)c1cccc(CC2CCNCC2)c1 | 70.42
CC1CCN(c2ncc(-c3ccccc3F)c(-c3nccn3C)n2)CC1 | 17.54
CC(C)Oc1ncnc2c1CCN(Cc1cccs1)CC2 | 17.98
CC(C)OCc1ncn2c1CN(Cc1cccs1)CCC2.O=C(O)C(F)(F)F | -1.604
Cc1nc(CN2C[C@@H](CN3CCOCC3)[C@@H](CO)C2)c2ccccn12 | 1.211
Cc1nc(C(C)NC(=O)NCc2nccn2CC(C)C)cs1 (configuration not stated) | 0.1192
CC(C)NC(=O)c1csc(NC2CC2)n1 | 28.59
O=C(c1ccc(-c2cccc3c2CCNC3)o1)N1CCCC1 | 54.8
Cn1cnc2c1CCN(Cc1csc(-c3ccc(F)cc3)n1)C2 | 1.572
CC(C)c1noc(CS(=O)(=O)CC(=O)NCCOc2ccccc2)n1 | 41.58
CN(C)C(=O)N1C[C@@H]2CC[C@H](C1)N(Cc1nnc(-c3ccco3)o1)C2 | 3.686
CN(C)S(=O)(=O)c1ccc(-c2nc(C#N)c(NC3CCCCC3)o2)o1 | 5.856

Structure (SMILES) | Percent Effect [%]
O=C(CCC1CCCC1)N1CCC(c2ncc3c(n2)CCNC3)CC1 | 14.08
CC(=O)N1CCc2c(nc(N(C)C)nc2NCc2cccs2)C1 | -2.548
CCN1CCc2nc(N3CCOCC3)nc(NC(C)C)c2C1 | 8.22
Cc1noc(NC(=O)c2ccc(OC(F)(F)F)cc2)n1 | 102.9
COc1ccccc1C(NCc1ccc(SC)cc1)c1nccn1C (configuration not stated) | 111.2
COc1cc(N2C[C@H](C(=O)NCC3CC3)[C@@H]3CCO[C@@H]3C2)ncn1.O=C(O)C(F)(F)F | -37.92
CC(C)c1nc(N2CCC(N3CCCCCC3)CC2)c2cnn(C)c2n1 | 94.23
Cc1cccc(C2CCCCCN2Cc2cn(C)nc2C)c1 (configuration not stated) | 5.626
O=C(O)C(F)(F)F.O=C(O)C(F)(F)F.O=C(c1ccco1)N1C[C@@H]2OCCN(CCN3CCCC3)[C@@H]2C1 | -4.474
Cc1cc(C[C@@H]2CCC[C@H]2NCc2cc(F)ccc2F)on1.O=C(O)CC(O)(CC(=O)O)C(=O)O | -16.01
CCOC(=O)N1CC(=O)N(Cc2cccc(OC)c2OC)CC(O)C1 (configuration not stated) | 45.58
Cc1ccc(N2CCC(c3[nH]ncc3Cc3ccccc3)CC2)nn1 | 102.6
COc1ccc(CN(Cc2cncn2C)CC2CCCO2)cc1.O=C(O)CC(O)(CC(=O)O)C(=O)O (configuration not stated) | 1.542
Cc1ccc(-c2nc(CN3CCOC(Cn4cccn4)C3)cs2)o1 (configuration not stated) | 19.35
Cn1cc(C2CC(=O)NC23CCN(Cc2cccc(F)c2)CC3)cn1.O=C(O)C(F)(F)F (configuration not stated) | -23.11
C[C@@H]1CN(Cc2ccoc2)C[C@]12CCN(CC(=O)N(C)C)C2=O.O=C(O)C(F)(F)F | 10.48
Cc1cnc(NC(=O)c2csc(NC3CCCC3)n2)s1 | 106.1
COCCN1CCc2c(cnc(-c3ccccc3)c2C(=O)O)C1.O=C(O)C(F)(F)F | -9.252
CN(Cc1ccsc1)c1nc(-c2ccccn2)nc2c1CCNCC2 | 90.45
Cc1ccn(CCC(=O)NCc2ccco2)n1 | 6.355
